About 83,000 compounds went through this panel and 20% of them were active in at least one assay; those are over-represented in the sample as a whole.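 Each cell line was grown in a 96-well plate and treated with one concentration of compound for 48 hours. Values below 10 were considered active.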 Unmarked numbers belong to inactive results. The source made the active and inactive calls.
Assays:
Test in all cases: NCI-60 one-dose screen, 48 h (100 = growth as untreated, 0 = no growth, -100 = all killed)
Conditions in all cases: 10 µM unless noted
SR leukemia = system: SR leukemia
RPMI-8226 leukemia = system: RPMI-8226 leukemia
OVCAR-8 ovarian = system: OVCAR-8 ovarian
OVCAR-5 ovarian = system: OVCAR-5 ovarian
SK-OV-3 ovarian = system: SK-OV-3 ovarian
IGROV1 ovarian = system: IGROV1 ovarian
OVCAR-3 ovarian = system: OVCAR-3 ovarian
NCI/ADR-RES ovarian = system: NCI/ADR-RES ovarian
T-47D breast = system: T-47D breast
BT-549 breast = system: BT-549 breast
MDA-MB-435 melanoma = system: MDA-MB-435 melanoma
SW-620 colon = system: SW-620 colon
MCF7 breast = system: MCF7 breast
HCT-116 colon = system: HCT-116 colon
HCC-2998 colon = system: HCC-2998 colon
KM12 colon = system: KM12 colon
HS 578T breast = system: HS 578T breast

[2H]C1([2H])CCN(C(=O)C2CC2)c2cc(NS(=O)(=O)c3ccc(-c4cccc(C(N)=O)c4)cc3)ccc21
growth (SR leukemia): 38.1%
growth (RPMI-8226 leukemia): 37.1%
growth (OVCAR-8 ovarian): 53.9%
growth (OVCAR-5 ovarian): 60.6%
growth (SK-OV-3 ovarian): 26.1%
growth (IGROV1 ovarian): 32.4%
growth (OVCAR-3 ovarian): 12.4%
growth (NCI/ADR-RES ovarian): 95%
growth (T-47D breast): 19.5%
growth (BT-549 breast): 79%
growth (MDA-MB-435 melanoma): -11.2% (active)
growth (SW-620 colon): 31%
growth (MCF7 breast): 21.4%
growth (HCT-116 colon): 81.5%
growth (HCC-2998 colon): 60.1%
growth (KM12 colon): 19.8%

C=C(C)[C@@H]1CC[C@]2(C)[C@H](CC[C@@H]3[C@@H]([C@@](C)(O)CCC=C(C)C)CC[C@]32C)[C@@]1(C)CCC(=O)O
growth (SR leukemia): 21.4% [100 µM]
growth (RPMI-8226 leukemia): 0.565% [100 µM] (active)
growth (OVCAR-8 ovarian): 14.8% [100 µM]
growth (OVCAR-5 ovarian): 3.52% [100 µM] (active)
growth (IGROV1 ovarian): -24.2% [100 µM] (active)
growth (OVCAR-3 ovarian): -70.2% [100 µM] (active)
growth (HS 578T breast): -16.7% [100 µM] (active)
growth (NCI/ADR-RES ovarian): 6.42% [100 µM] (active)
growth (T-47D breast): 17% [100 µM]
growth (BT-549 breast): -22% [100 µM] (active)
growth (MDA-MB-435 melanoma): -36.7% [100 µM] (active)
growth (SW-620 colon): 0.938% [100 µM] (active)
growth (MCF7 breast): 7.92% [100 µM] (active)
growth (HCT-116 colon): -39.4% [100 µM] (active)
growth (HCC-2998 colon): -37.4% [100 µM] (active)
growth (KM12 colon): -55.2% [100 µM] (active)

C[C@H]1[C@H](C)CC[C@]2(C(=O)O)CC[C@]3(C)C(=CC[C@@H]4[C@@]5(C)C/C(=C/c6ccco6)C(=O)C(C)(C)[C@@H]5CC[C@]43C)[C@H]12
growth (SR leukemia): 31.2% [100 µM]
growth (RPMI-8226 leukemia): -19.3% [100 µM] (active)
growth (OVCAR-8 ovarian): -19% [100 µM] (active)
growth (OVCAR-5 ovarian): -48.8% [100 µM] (active)
growth (SK-OV-3 ovarian): -17.3% [100 µM] (active)
growth (IGROV1 ovarian): -59.6% [100 µM] (active)
growth (OVCAR-3 ovarian): -74.5% [100 µM] (active)
growth (HS 578T breast): -13.9% [100 µM] (active)
growth (NCI/ADR-RES ovarian): -58.9% [100 µM] (active)
growth (T-47D breast): -14.3% [100 µM] (active)
growth (MDA-MB-435 melanoma): -85.1% [100 µM] (active)
growth (SW-620 colon): -44.9% [100 µM] (active)
growth (MCF7 breast): -74.7% [100 µM] (active)
growth (HCT-116 colon): -73% [100 µM] (active)
growth (HCC-2998 colon): -81.4% [100 µM] (active)
growth (KM12 colon): -73.5% [100 µM] (active)

O=S(=O)(NCc1ccccc1)c1ncnc2nc[nH]c12
growth (SR leukemia): 105%
growth (RPMI-8226 leukemia): 99.2%
growth (OVCAR-8 ovarian): 87.2%
growth (OVCAR-5 ovarian): 106%
growth (SK-OV-3 ovarian): 108%
growth (IGROV1 ovarian): 119%
growth (OVCAR-3 ovarian): 111%
growth (NCI/ADR-RES ovarian): 97.4%
growth (T-47D breast): 107%
growth (BT-549 breast): 93.7%
growth (MDA-MB-435 melanoma): 110%
growth (SW-620 colon): 103%
growth (MCF7 breast): 98.1%
growth (HCT-116 colon): 108%
growth (HCC-2998 colon): 101%
growth (KM12 colon): 101%

CSc1nc(N)c(N=Nc2ccc(S(=O)(=O)Nc3nnc(C)s3)cc2)c(=O)[nH]1
growth (SR leukemia): 110%
growth (RPMI-8226 leukemia): 132%
growth (OVCAR-8 ovarian): 103%
growth (OVCAR-5 ovarian): 113%
growth (SK-OV-3 ovarian): 96.9%
growth (IGROV1 ovarian): 126%
growth (OVCAR-3 ovarian): 106%
growth (HS 578T breast): 89.4%
growth (NCI/ADR-RES ovarian): 113%
growth (MDA-MB-435 melanoma): 128%
growth (SW-620 colon): 93.4%
growth (HCT-116 colon): 109%
growth (HCC-2998 colon): 117%
growth (KM12 colon): 98.6%

CC[C@]12C=CCN3CC[C@@]4(c5ccc(OC)cc5N(C)[C@H]4[C@@](O)(C(=O)OC)[C@@H]1OC(=O)CCC(=O)O[C@H]1CC[C@H]4[C@@H]5CCC6=CC(=O)CC[C@@H]6[C@H]5CC[C@]14C)[C@@H]32
growth (SR leukemia): 10.5% [100 µM]
growth (RPMI-8226 leukemia): -22.1% [100 µM] (active)
growth (OVCAR-8 ovarian): 26.4% [100 µM]
growth (OVCAR-5 ovarian): 23.7% [100 µM]
growth (SK-OV-3 ovarian): 13.2% [100 µM]
growth (IGROV1 ovarian): -46.3% [100 µM] (active)
growth (OVCAR-3 ovarian): 8.48% [100 µM] (active)
growth (HS 578T breast): 4.75% [100 µM] (active)
growth (NCI/ADR-RES ovarian): 10.8% [100 µM]
growth (T-47D breast): 21.6% [100 µM]
growth (MDA-MB-435 melanoma): 7.01% [100 µM] (active)
growth (SW-620 colon): 11.1% [100 µM]
growth (MCF7 breast): 11.7% [100 µM]
growth (HCT-116 colon): 3.76% [100 µM] (active)
growth (HCC-2998 colon): 3.12% [100 µM] (active)
growth (KM12 colon): 6.43% [100 µM] (active)

CC1(C)C(=O)/C(=C\c2cccnc2)C[C@]2(C)[C@H]3CC[C@@H]4[C@H]5[C@H](C(=O)/C=C/c6cccnc6)CC[C@]5(C(=O)O)CC[C@@]4(C)[C@]3(C)CC[C@@H]12
growth (SR leukemia): 25.8% [100 µM]
growth (RPMI-8226 leukemia): -27% [100 µM] (active)
growth (OVCAR-8 ovarian): 0.147% [100 µM] (active)
growth (OVCAR-5 ovarian): -49% [100 µM] (active)
growth (SK-OV-3 ovarian): -68.5% [100 µM] (active)
growth (IGROV1 ovarian): -34.3% [100 µM] (active)
growth (OVCAR-3 ovarian): -75.4% [100 µM] (active)
growth (HS 578T breast): -0.172% [100 µM] (active)
growth (NCI/ADR-RES ovarian): -1.33% [100 µM] (active)
growth (BT-549 breast): -32.2% [100 µM] (active)
growth (MDA-MB-435 melanoma): -78.2% [100 µM] (active)
growth (SW-620 colon): -21.8% [100 µM] (active)
growth (MCF7 breast): -41.9% [100 µM] (active)
growth (HCT-116 colon): -56.7% [100 µM] (active)
growth (HCC-2998 colon): -76.4% [100 µM] (active)
growth (KM12 colon): -82.1% [100 µM] (active)

— PubChem BioAssay (NCI)
